Source: PubChem BioAssay (NCI)
About 83,000 compounds went through this panel and 20% of them were active in at least one assay; those are over-represented in the sample as a whole.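 Testing used 96-well plates and a 48-hour single-concentration exposure. Example: -40 means 40% of the starting cells died.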 Calls of active or inactive are those of the source. The calls were made as follows: active = growth percent below 10; inactive = the rest.

These molecules were tested on SN12C renal (assay: NCI-60 one-dose screen, 48 h (100 = growth as untreated, 0 = no growth, -100 = all killed)). Conditions: 10 µM unless noted.

SMILES	growth
CC(CO)(CO)C(=O)O	105% (inactive)
O=C(O)Cc1cccc2ccccc12	121% (inactive)
O=c1[nH]c(=O)c2cc(Cl)cc(Cl)c2[nH]1	91% (inactive)
C=CCC(OC(C)=O)c1ccc(OC)c(OC)c1 (stereo unspecified)	102% (inactive)
C=CCC(OC(C)=O)c1ccc(C(C)C)cc1 (stereo unspecified)	104% (inactive)
COC(=O)Cc1cc(COC(C)=O)ccc1C	114% (inactive)
CCCCCCCCCCCCCCCCCC(=O)NCCNC(=O)CCCCCCCCCCCCCCCCC	97.2% (inactive)
CC(=O)c1cccc(N(C)S(=O)(=O)c2ccc(C)cc2)c1	103% (inactive)
N#CC1(O)CCCCC1	110% (inactive)
CC(=O)OC(C)c1cccc(C#N)c1 (stereo unspecified)	99.1% (inactive)
CCN(C(C)=O)c1ccc([N+](=O)[O-])cc1	105% (inactive)
CC(C)=CCC[C@@H](C)[C@H]1CC[C@@]2(C)C3=C(CC[C@]12C)[C@@]1(C)CC[C@H](O)C(C)(C)[C@@H]1CC3	102% (inactive)
CCOc1ccc(C(=O)NCC(C)C)cc1	99.9% (inactive)
CCOC(=O)C(C#N)=C1CCN(C)CC1	97% (inactive)
CCOC(C=O)OCC	102% (inactive)
Cc1nc(O)cc(=O)[nH]1	109% (inactive)
COC1OC(C(O)C(O)CO)C(O)C(O)C1O (stereo unspecified)	94.1% (inactive)
O=C(Nc1ccccc1)c1ccco1	109% (inactive)
NC(=O)OCCO	105% (inactive)

SMILES	growth
CC(=O)c1ccc(C)cc1	103% (inactive)
O=C(CC(CC(=O)c1ccccc1)c1ccccn1)c1ccccc1	92.6% (inactive)
ON1CCCC1	102% (inactive)
CC(=O)c1cccc(NS(=O)(=O)c2ccc(C)cc2)c1	89.1% (inactive)
CC(=O)NC(CCc1ccc(Cl)c(Cl)c1)c1cccc(O)c(=O)c1 (stereo unspecified)	12.4% (inactive)
O=S(=O)(OCCOS(=O)(=O)c1ccccc1)c1ccccc1	97.1% (inactive)
Cc1cccc2ccccc12	100% (inactive)
O=C(OC1CCCC1)c1ccccc1Cl	108% (inactive)
N#CCCN1C(=O)CCC1C(=O)O (stereo unspecified)	106% (inactive)
CCOC(=O)C(CCC#N)(CCC#N)C(=O)OCC	105% (inactive)
Cc1ccc(OC(=O)c2ccccc2)cc1	109% (inactive)
O=C1NC(=O)C(c2ccccc2)O1 (stereo unspecified)	103% (inactive)
O=C(CCl)Oc1ccc([N+](=O)[O-])cc1	116% (inactive)
CCCCNC(=O)c1ccc(OCC)cc1	103% (inactive)
CC(CCC#N)(CCC#N)C(=O)c1ccccc1	102% (inactive)
O=[N+]([O-])c1c(Cl)ncnc1Cl	111% (inactive)
Cc1ccc(S(=O)(=O)CCCl)cc1	99% (inactive)
Cc1ccc(NC(=O)c2ccccc2Cl)cc1	101% (inactive)

These molecules were tested on UO-31 renal in the same assay as above. Conditions: 10 µM unless noted.

SMILES	growth
CC(CO)(CO)C(=O)O	98.6% (inactive)
O=C(O)Cc1cccc2ccccc12	93.6% (inactive)
O=c1[nH]c(=O)c2cc(Cl)cc(Cl)c2[nH]1	75.3% (inactive)
C=CCC(OC(C)=O)c1ccc(OC)c(OC)c1 (stereo unspecified)	90.4% (inactive)
C=CCC(OC(C)=O)c1ccc(C(C)C)cc1 (stereo unspecified)	84.9% (inactive)
COC(=O)Cc1cc(COC(C)=O)ccc1C	81.3% (inactive)
CCCCCCCCCCCCCCCCCC(=O)NCCNC(=O)CCCCCCCCCCCCCCCCC	49% (inactive)
CC(=O)c1cccc(N(C)S(=O)(=O)c2ccc(C)cc2)c1	82.2% (inactive)
N#CC1(O)CCCCC1	85.6% (inactive)
CC(=O)OC(C)c1cccc(C#N)c1 (stereo unspecified)	85.1% (inactive)
CC(C)=CCC[C@@H](C)[C@H]1CC[C@@]2(C)C3=C(CC[C@]12C)[C@@]1(C)CC[C@H](O)C(C)(C)[C@@H]1CC3	111% (inactive)
CCOc1ccc(C(=O)NCC(C)C)cc1	93.5% (inactive)
CCOC(=O)C(C#N)=C1CCN(C)CC1	87.5% (inactive)
CCOC(C=O)OCC	94.4% (inactive)
Cc1nc(O)cc(=O)[nH]1	72.8% (inactive)
COC1OC(C(O)C(O)CO)C(O)C(O)C1O (stereo unspecified)	97.1% (inactive)
O=C(Nc1ccccc1)c1ccco1	86.1% (inactive)

SMILES	growth
NC(=O)OCCO	87.7% (inactive)
CC(=O)c1ccc(C)cc1	75.7% (inactive)
O=C(CC(CC(=O)c1ccccc1)c1ccccn1)c1ccccc1	68.6% (inactive)
ON1CCCC1	95.5% (inactive)
CC(=O)c1cccc(NS(=O)(=O)c2ccc(C)cc2)c1	77% (inactive)
CC(=O)NC(CCc1ccc(Cl)c(Cl)c1)c1cccc(O)c(=O)c1 (stereo unspecified)	-20.9% (active)
Cc1cccc2ccccc12	86.8% (inactive)
O=C(OC1CCCC1)c1ccccc1Cl	93.2% (inactive)
N#CCCN1C(=O)CCC1C(=O)O (stereo unspecified)	101% (inactive)
CCOC(=O)C(CCC#N)(CCC#N)C(=O)OCC	95.2% (inactive)
Cc1ccc(OC(=O)c2ccccc2)cc1	97.2% (inactive)
O=C(CCl)Oc1ccc([N+](=O)[O-])cc1	60.8% (inactive)
CCCCNC(=O)c1ccc(OCC)cc1	101% (inactive)
CC(CCC#N)(CCC#N)C(=O)c1ccccc1	77.1% (inactive)
O=[N+]([O-])c1c(Cl)ncnc1Cl	101% (inactive)
Cc1ccc(S(=O)(=O)CCCl)cc1	74.2% (inactive)
Cc1ccc(NC(=O)c2ccccc2Cl)cc1	97% (inactive)
